Bioassay records deposited in PubChem by Broad Institute.
MITF act: activators of MITF-driven TRPM1 promoter reporter, primary screen, cell-based, SK-MEL-5, luciferase, single point | SK-MEL-5 TRPM1-promoter luciferase, 24 h; % of positive control, neutral wells = 0 | activation, % at 12.5 µM | 0.75% of 300,000 active | AID 588334, 2011;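 active means mean activation of at least 80% with every replicate also reaching 80%; inconclusive means mean reaches 80% but some replicate falls short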;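 further: 0% = neutral control wells and 100% = parthenolide positive control wells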
F508del corr: F508del CFTR correction, initial screen, CFBE line, single point. CFBE cells, YFP halide quenching; stimulated with forskolin plus potentiator P3; % fluorescence drop versus neutral controls. 0.36% of 350,000 active. AID 720511, 2013. activity (quench increase), % at 7.58 µM;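 active means mean added fluorescence quench of at least 8% versus neutral control, with both replicates also reaching 8%; inconclusive means only one of the mean or replicate conditions met; inactive means mean below 8% and not both replicates reaching 8%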;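 further: cells transiently co-express mutant CFTR-F508del with the halide-sensitive YFP; corrector assay measuring rescue of mutant channel to the surface after 24 h compound exposure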
Wnt act: Wnt/beta-catenin pathway activators, primary screen, cell-based, plate reader, single point. activation, % at 9.35 µM. 1.2% of 300,000 active. Wnt/beta-catenin reporter cell assay, activator; in the data active means activation above about 30%, passing the limit was not always enough; inconclusive means no clear call, values can overlap the other calls;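 further: 0% = neutral control wells and 100% = positive control wells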
Env fusion inh: inhibitors of HIV-1 Env-driven cell-cell fusion, primary screen, HeLa-JRFL effector, CEM21 target cells, luciferase; inhibition, % at 12.3 µM; 1.1% of 360,000 active;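 active means mean replicate inhibition score of at least 50 and every replicate individually at or above 50; inconclusive means only one of the two criteria met; inactive means mean below 50 and not all replicates reaching 50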;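 further: 0% = plate neutral controls and 100% = maraviroc near 300 nM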
GSIS activator: GLuc luminescence reporter in INS-1E cells, primary screen for activators of glucose-dependent secretion of insulin | activation, % at 16.6 µM | INS-1E GLuc reporter insulin secretion, 2-3 h | AID 743287, 2014 | 0.61% of 370,000 active;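 active means lowest replicate activation of at least 40%, so every replicate reaches that level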;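 further: 0% = median of neutral control wells and 100% = median of IBMX positive control wells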
Active calls of the source: *; ? = inconclusive; nt = no result shown; [ ] = dose if it differs, or a comment. Compounds with a hit are over-represented: about 2.7% of the library has one in this group of screens.

SMILES	MITF act	F508del corr	Wnt act	Env fusion inh	GSIS activator
CN(C)CCN1C(=O)C(=O)/C(=C(/O)c2ccc3c(c2)OCCO3)C1c1ccccn1 (stereo unspecified)	0	1	37*	-16	-16
COc1ccc(-c2csc(NC(=O)c3ccoc3C)n2)cc1	86*	-1	13	-68	9
Cc1ccc(Cn2c(SCC(=O)NCc3ccco3)nc3ccsc3c2=O)cc1	-2	nt	nt	71*	-20
CN(C)/N=C/C=C1\CCC/C(=C/c2cccs2)C1=O	53	-3	52*	-162	-2
N#C[C@H]1[C@@H](c2ccccc2C2=CCCCC2)[C@H](CO)N1S(=O)(=O)c1cccc(F)c1	nt	1	nt	nt	-35
Cc1ccc(Cn2c(SCC(=O)NCC3CCCO3)nc3ccsc3c2=O)cc1 (stereo unspecified)	2	-1	-1	13	-7
C[C@@H]1CN([C@H](C)CO)C(=O)c2cccc(NC(=O)Nc3ccc4c(c3)OCO4)c2O[C@@H]1CN(C)C(=O)Nc1ccccc1	nt	0	nt	-17[16.7 µM]	-1
CN(C)/N=C/C=C1\CC/C(=C\c2ccc(Br)cc2)C1=O	19	nt	-1	-8	nt
O=C1C(=O)N(CCN2CCOCC2)C(c2cccc(Cl)c2)/C1=C(\O)c1ccc2c(c1)OCCO2 (stereo unspecified)	0	-1	2	1	-8
Cc1ccc(CNC(=O)CSc2nc3ccsc3c(=O)n2Cc2ccccn2)cc1	14	0	34*	?	-2
CCOC(=O)CCNC(=O)N1CCCC(C(=O)c2cccc(OC(C)C)c2)C1 (stereo unspecified)	nt	-1	-1	-17	48*
CCOC(=O)C1(Cc2cccc(OC)c2)CCCN(C(=O)CSC)C1 (stereo unspecified)	nt	-2	10	-27	2
CCN(CC)c1ccc(Nc2nc(N3CCOCC3)c3ccccc3n2)cc1	-1	nt	-13	57*	nt
C(CNC1C2CC3CC(C2)CC1C3)CN1CCOCC1 (stereo unspecified)	14	-1	0	5	22
CCC(=O)N(C)C[C@@H]1Oc2cc(C#CC3(O)CCCC3)ccc2S(=O)(=O)N([C@H](C)CO)C[C@H]1C	nt	-2	nt	-9[16.7 µM]	-3
Cc1c(C)c2c(OCC(=O)O)cc3c(c2oc1=O)CCC(C)(C)O3	6	0	-1	7	248*
CCCc1cc(=O)oc2cc(OCC(=O)NC3CCN(Cc4ccccc4)CC3)ccc12	-4	0	-2	4	44*
CCNc1ncnc2c1cnn2C1CCCO1 (stereo unspecified)	11	-3	-1	74*	nt
O=C(C[C@H]1CC[C@@H](NC(=O)c2cccc(F)c2)[C@H](CO)O1)NCCN1CCCC1	nt	-3	nt	10[16.7 µM]	-4
O=c1[nH]nc(-c2ccccc2)c2ccccc12	0	3	1	0	66*
Cc1ccc(CNC(=O)CSc2nc3ccsc3c(=O)n2NC(=O)c2ccccc2)cc1	1	nt	nt	29	nt
COC(=O)c1c(-c2ccncc2)csc1NC(=O)c1ccoc1C	88*	nt	nt	-70	nt
Cc1cc(C)c2c(C)c(C(=O)NCc3ccncc3)oc2c1	nt	nt	nt	3	nt
Cc1noc(C)c1S(=O)(=O)N(C)C[C@@H]1OCCCC[C@@H](C)Oc2ccc(NS(=O)(=O)c3ccc(Cl)cc3)cc2C(=O)N([C@H](C)CO)C[C@H]1C	nt	-1	nt	12[16.7 µM]	0
C1CCN(CCCNC2C3CC4CC(C3)CC2C4)C1 (stereo unspecified)	10	nt	-4	-4	40*
SMILES	MITF act	F508del corr	Wnt act	Env fusion inh	GSIS activator
CC1CCCN(C(=O)CSc2nc3ccccc3o2)C1 (stereo unspecified)	nt	nt	?	-3	nt
CN(C(=O)CSc1nc2ccccc2o1)C1CCCCC1	?	0	57*	-68	18
COc1cccc(/C(O)=C2/C(=O)C(=O)N(CCN(C)C)C2c2ccccn2)c1 (stereo unspecified)	8	nt	nt	nt	nt
Cc1c(C)c2c(OCC(=O)NCC(=O)NCC(=O)O)cc3c(c2oc1=O)CCC(C)(C)O3	-14	0	2	-3	4
O=C(c1ccco1)N1CCN(S(=O)(=O)Cc2ccc(Cl)cc2)CC1	3	nt	42*	-6	nt
O=C1C(=O)N(CCN2CCOCC2)C(c2ccc(Cl)c(Cl)c2)/C1=C(/O)c1ccc2c(c1)OCO2 (stereo unspecified)	10	0	0	63*	-8
C[C@@H]1CN([C@@H](C)CO)C(=O)c2cc(NS(=O)(=O)c3ccc(Cl)cc3)ccc2O[C@@H]1CN(C)S(=O)(=O)c1cn(C)cn1	nt	1	nt	nt	10
CCc1ccc2oc(C(=O)Nc3nonc3CC)c(C)c2c1	90*	2	27	-106	17
C[C@H]1CN([C@@H](C)CO)C(=O)c2cc(NS(=O)(=O)c3ccc(Cl)cc3)ccc2O[C@@H]1CN(C)C(=O)Nc1ccc2c(c1)OCO2	nt	-1	nt	nt	3
CSc1nc(N2CCOCC2)c2ccccc2n1	-3	-2	-1	nt	92*
Cc1ccc(C(=O)c2sc3nc4c(cc3c2N)CCC4)cc1	125*	nt	33*	-59	74*
CCOC(=O)C1(Cc2ccccc2)CCCN(C(=O)C=C(C)C)C1 (stereo unspecified)	88*	3	4	-42	-1
COCc1cn(CC[C@H]2CC[C@@H](NC(=O)Nc3ccc4c(c3)OCO4)[C@@H](CO)O2)nn1	nt	-2	nt	-5[16.7 µM]	-2
c1ccc(-c2n[nH]c3ccccc23)cc1	4	-1	3	nt	-7
N#Cc1ncn(C2OC(CO)C(O)C2O)c1N (stereo unspecified)	nt	10.0*	-6	-10	-7
CCOC(=O)C1(Cc2ccccc2)CCCN(C(=O)COc2ccccc2OC)C1 (stereo unspecified)	nt	0	39*	-23	-18
C=CCn1c(C)cc(C(=O)COC(=O)c2cncc(Br)c2)c1C	93*	1	-3	nt	15
CCOC(=O)C1(Cc2ccccc2)CCCN(C2CCN(C(C)=O)CC2)C1 (stereo unspecified)	-1	-1	1	-4	-18
O=C(c1ccco1)N1CCN(S(=O)(=O)c2ccc(Cl)cc2)CC1	-10	0	-1	8	3
CN(Cc1ccccc1)CC(O)CC(O)c1ccccc1 (stereo unspecified)	nt	-3	nt	3[16.7 µM]	nt
CNC(=O)C[C@H]1CC[C@@H]2[C@H](COC[C@@H](O)CN2Cc2ccc(C(F)(F)F)cc2)O1	nt	-1	nt	nt	8
CCc1ccc2oc(C(=O)NCc3ccncc3)c(C)c2c1	17	nt	nt	62*	nt
CC=Cc1ccc2n(c1=O)C[C@H]1[C@H](CO)[C@@H](C(=O)NCCc3cn(C)cn3)N(C(=O)C3CCC3)[C@@H]21 (mixture of isomers)	nt	nt	nt	1[16.7 µM]	9
CCc1nonc1NC(=O)c1oc2ccc(C)cc2c1C	64	3	15	-39	-1
